# Test results taken from PubChem BioAssay.
# Some of the results follow. The source made the active and inactive calls. Cut-off read from the data, not from the text of the source, unless noted: active = activation above about 20%; inactive = the rest.
# Biological target: Peroxisome proliferator-activated receptor gamma (Homo sapiens) (UniProt P37231)
# Experiment: agonists of PPARgamma SRC-2 coactivator recruitment, confirmation, biochemical, HTS (AID 1297; in the data active = activation above about 22%;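 note: 0% = vehicle alone and 100% = reference agonist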)
# Details: biochemical SRC-2 recruitment by PPARgamma; at 8 µM; stronger effect = higher value
# Sequence of Peroxisome proliferator-activated receptor gamma (Homo sapiens) (P37231 whole entry, looked up): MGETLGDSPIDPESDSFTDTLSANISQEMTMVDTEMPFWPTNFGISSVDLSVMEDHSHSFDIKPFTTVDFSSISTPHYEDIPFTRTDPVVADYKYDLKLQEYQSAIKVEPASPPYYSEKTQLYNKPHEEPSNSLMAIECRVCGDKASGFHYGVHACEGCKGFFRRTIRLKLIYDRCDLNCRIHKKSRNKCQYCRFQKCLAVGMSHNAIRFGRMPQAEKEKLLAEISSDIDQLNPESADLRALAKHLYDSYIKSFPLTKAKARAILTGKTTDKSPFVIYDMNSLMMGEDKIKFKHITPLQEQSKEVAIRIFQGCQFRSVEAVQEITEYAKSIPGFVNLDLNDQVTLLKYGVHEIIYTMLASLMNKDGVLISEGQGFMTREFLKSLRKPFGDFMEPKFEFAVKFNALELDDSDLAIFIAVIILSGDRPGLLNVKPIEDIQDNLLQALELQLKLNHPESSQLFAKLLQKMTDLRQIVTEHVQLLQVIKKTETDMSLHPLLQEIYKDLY
row,Structure (SMILES),activation
1,OCC1(CCc2ccccc2)CCN(Cc2ccc3nsnc3c2)CC1,32.8% (active)
2,COC(=O)c1[nH]c2ccc(Br)cc2c1NC(=O)Oc1ccccc1,7.14% (inactive)
3,COc1ccc(/C(O)=C2/C(=O)C(=O)N(c3nc(C)c(C)s3)C2c2ccco2)cc1 (stereo not drawn),21.9% (active)
4,O=C(O)Cc1sc(-c2ccccc2)nc1-c1cccs1,42.6% (active)
5,Cc1cc(C)c2c(c1)cc(C)c1nnc(SCC(=O)Nc3cc(C)on3)n12,18.6% (inactive)
6,Cc1ccccc1-c1n[nH]c(=S)n1/N=C/c1ccc(-c2ccccc2Br)o1,33.5% (active)
7,NC(=O)CSc1oc(-c2cccs2)nc1S(=O)(=O)c1ccccc1,40.9% (active)
8,Cc1ccc(OCC(=O)Nc2ccc(-c3nc4ncccc4o3)cc2)cc1,2.88% (inactive)
9,CCN(/N=C/c1ccc(N(C)C)cc1)c1nc2ccccc2[nH]1,9.9% (inactive)
10,CC(=O)n1c(C=Nc2ccccc2)c(O)c2ccccc21,2.33% (inactive)
11,Cn1c(-c2sc3cc(C(F)(F)F)cnc3c2-c2ccccc2)n[nH]c1=S,89.8% (active)
12,Nc1ccc(Nc2ccccc2)cc1,10.1% (inactive)
13,O=C(Oc1ccccc1)Oc1ccc2c(c1)oc(=O)c1ccccc12,27.9% (active)
14,CCn1c(SCC(=O)Nc2cccc(F)c2)nnc1-c1cc2cc(Br)ccc2o1,18% (inactive)
15,COC(=O)c1ccccc1SC1CC(=O)N(c2cccc(C)c2)C1=O (stereo not drawn),0.78% (inactive)
16,CC(=O)c1sc2nc(SCC(=O)N3CCCCC3)[nH]c(=O)c2c1C,27.4% (active)
17,Cc1nc(-c2ccccc2)sc1-c1nc(-c2ccccc2)ncc1S(=O)(=O)c1ccccc1,48.5% (active)
18,Fc1ccc(COc2cccc(-c3n[nH]c(=S)o3)c2)cc1,51.6% (active)
19,CCc1c(-c2ccccc2)nc(N)c(C#N)c1-c1cccs1,11.1% (inactive)
20,CCOc1ccc(NC(=O)CSc2ncnc3c2sc2ccccc23)cc1,46% (active)
21,CC(C(=O)N1CCOCC1)N1c2cccc3cccc(c23)S1(=O)=O (stereo not drawn),-0.94% (inactive)
22,CCN(CCCNC(=O)CSc1cc(=O)n(C)c2cc(Cl)ccc12)Cc1ccccc1,29.4% (active)
23,Cc1cc(C)c2cc(CN(Cc3cccs3)Cc3nnnn3CC3CCCO3)c(=O)[nH]c2c1 (stereo not drawn),9.95% (inactive)
24,CCOC(=O)C1CCN(C(=O)CSc2cc(=O)n(C)c3ccccc23)CC1,38.9% (active)
25,CCn1c(=O)cc(SCC(=O)NCc2ccc3c(c2)OCO3)c2ccccc21,22.7% (active)
26,Cn1c(=O)cc(SCC(=O)N2CCN(C(=O)c3ccco3)CC2)c2ccccc21,22.2% (active)
27,CSc1c(SCc2ccccc2)cnn(Cc2ccccc2)c1=O,34.4% (active)
28,Cn1c(=O)cc(SCC(=O)N2CCCC2)c2cc(Cl)ccc21,60.1% (active)
29,COc1ccc2c(Cl)c(-c3nnco3)sc2c1,20.4% (inactive)

# Biological target: Peroxisome proliferator-activated receptor gamma (Homo sapiens) (UniProt P37231)
# Experiment: PPARgamma agonists recruiting SRC-1 coactivator, confirmation, biochemical (AID 1300);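 note: 0% = vehicle wells and 100% = reference agonist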
# Details: PPARgamma–SRC-1 coactivator recruitment biochemical assay; at 8 µM; stronger effect = higher value
row,Structure (SMILES),activation
1,OCC1(CCc2ccccc2)CCN(Cc2ccc3nsnc3c2)CC1,26.3% (active)
2,COC(=O)c1[nH]c2ccc(Br)cc2c1NC(=O)Oc1ccccc1,3.71% (inactive)
3,COc1ccc(/C(O)=C2/C(=O)C(=O)N(c3nc(C)c(C)s3)C2c2ccco2)cc1 (stereo not drawn),17.5% (inactive)
4,O=C(O)Cc1sc(-c2ccccc2)nc1-c1cccs1,34.7% (active)
5,Cc1cc(C)c2c(c1)cc(C)c1nnc(SCC(=O)Nc3cc(C)on3)n12,17.6% (inactive)
6,Cc1ccccc1-c1n[nH]c(=S)n1/N=C/c1ccc(-c2ccccc2Br)o1,28.2% (active)
7,NC(=O)CSc1oc(-c2cccs2)nc1S(=O)(=O)c1ccccc1,34.8% (active)
8,Cc1ccc(OCC(=O)Nc2ccc(-c3nc4ncccc4o3)cc2)cc1,8.01% (inactive)
9,CCN(/N=C/c1ccc(N(C)C)cc1)c1nc2ccccc2[nH]1,6.2% (inactive)
10,CC(=O)n1c(C=Nc2ccccc2)c(O)c2ccccc21,0.42% (inactive)
11,Cn1c(-c2sc3cc(C(F)(F)F)cnc3c2-c2ccccc2)n[nH]c1=S,67% (active)
12,Nc1ccc(Nc2ccccc2)cc1,5.63% (inactive)
13,O=C(Oc1ccccc1)Oc1ccc2c(c1)oc(=O)c1ccccc12,16.1% (inactive)
14,CCn1c(SCC(=O)Nc2cccc(F)c2)nnc1-c1cc2cc(Br)ccc2o1,15% (inactive)
15,COC(=O)c1ccccc1SC1CC(=O)N(c2cccc(C)c2)C1=O (stereo not drawn),-2.36% (inactive)
16,CC(=O)c1sc2nc(SCC(=O)N3CCCCC3)[nH]c(=O)c2c1C,20.8% (active)
17,Cc1nc(-c2ccccc2)sc1-c1nc(-c2ccccc2)ncc1S(=O)(=O)c1ccccc1,29.3% (active)
18,Fc1ccc(COc2cccc(-c3n[nH]c(=S)o3)c2)cc1,39.9% (active)
19,CCc1c(-c2ccccc2)nc(N)c(C#N)c1-c1cccs1,13.3% (inactive)
20,CCOc1ccc(NC(=O)CSc2ncnc3c2sc2ccccc23)cc1,29.5% (active)
21,CC(C(=O)N1CCOCC1)N1c2cccc3cccc(c23)S1(=O)=O (stereo not drawn),1.12% (inactive)
22,CCN(CCCNC(=O)CSc1cc(=O)n(C)c2cc(Cl)ccc12)Cc1ccccc1,19.2% (inactive)
23,Cc1cc(C)c2cc(CN(Cc3cccs3)Cc3nnnn3CC3CCCO3)c(=O)[nH]c2c1 (stereo not drawn),11.9% (inactive)
24,CCOC(=O)C1CCN(C(=O)CSc2cc(=O)n(C)c3ccccc23)CC1,22.9% (active)
25,CCn1c(=O)cc(SCC(=O)NCc2ccc3c(c2)OCO3)c2ccccc21,15.8% (inactive)
26,Cn1c(=O)cc(SCC(=O)N2CCN(C(=O)c3ccco3)CC2)c2ccccc21,12.7% (inactive)
27,CSc1c(SCc2ccccc2)cnn(Cc2ccccc2)c1=O,28.5% (active)
28,Cn1c(=O)cc(SCC(=O)N2CCCC2)c2cc(Cl)ccc21,41.1% (active)
29,COc1ccc2c(Cl)c(-c3nnco3)sc2c1,13.6% (inactive)
